MBD2 inh: inhibitors of MBD2 binding to methylated DNA, primary screen, biochemical, TR-FRET, DNA-binding domain, human. Methyl-CpG-binding domain protein 2 (Homo sapiens), Q9UBB5. MBD2 binding to methylated oligonucleotide. inhibition, % at 4.4 µM. 370,000 tested, 0.31% active. AID 686964, 2013; in the data active = inhibition above about 13%
PLCb3 inh: human PLC-beta3 inhibitors, primary screen, biochemical, fluorescence. Purified PLC-beta3, fluorogenic substrate. inhibition, % at 12.2 µM. 370,000 tested, 0.18% active. 1-phosphatidylinositol 4,5-bisphosphate phosphodiesterase beta-3 (Homo sapiens), Q01970; in the data active = inhibition above about 11%;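 note: 0% = median of compound wells on plate and 100% = full blocker control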
PLCg1 inh: PLC-gamma1 enzyme inhibitors, primary screen, biochemical, fluorescence, purified enzyme | fluorogenic substrate | AID 720700, 2013 | 370,000 tested, 0.84% active | 1-phosphatidylinositol 4,5-bisphosphate phosphodiesterase gamma-1 (Homo sapiens), P19174 | inhibition, % at 12.2 µM; in the data active = inhibition above about 9.5%
UHRF1 binding: UHRF1 methylated DNA binding inhibitors, primary screen, counter-screen for MBD2 inhibitor project, biochemical, TR-FRET, human UHRF1, single concentration | E3 ubiquitin-protein ligase UHRF1 (Homo sapiens), Q96T88 | UHRF1 binding to methylated oligo | inhibition, % at 4.4 µM | 370,000 tested, 0.75% active | AID 687016, 2013; in the data active = inhibition above about 21%;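 note: UHRF1 SRA domain binding a hemimethylated CpG hairpin DNA probe; 0% = median of test compound wells and 100% = reference inhibitor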
LEDGF integ inh: blockers of LEDGF/p75-dependent integrase strand transfer – biochemical, TR-FRET, high throughput, primary screen; 370,000 tested, 0.64% active; TR-FRET IN-LEDGF/p75 DNA integration, Eu/Cy5; HIV-1 integrase (with human LEDGF/p75); inhibition, % at 3.7 µM;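 active = inhibition above the screen-wide mean plus 3 SD, cut at about 13% in these data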;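 note: signal is the Cy5 over europium emission ratio at 671 and 618 nm; 0% = plate median of compound wells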
Starred values were filed as active, the others as inactive; i = inactive. Sampled rows, rich in hits. Any-hit rate of the full collection: about 2.4%.

SMILES | MBD2 inh | PLCb3 inh | PLCg1 inh | UHRF1 binding | LEDGF integ inh
Cc1ccc(C(C)C)cc1OCC(=O)Nc1nnc(C2CC2)s1 | 4.4 | 2.2 | 1.3 | 26.8* | 1.2
COC(=O)CC1OCC=C2CN3CCC45C6=CC(=O)C(=O)C([N+](=O)[O-])=C6NC4C1C2CC35 (stereo not drawn) | 16.1* | -4.0 | 3.4 | 19.5 | -2.7
O=C(Oc1cc2oc(=O)c3c(c2cc1Cl)CCCC3)c1ccco1 | 11.9 | i | i | 23.8* | 1.1
CCOC(=O)N1CCN(C(=O)C[C@H]2C(=O)N(CCCOC)C3=CCCC[C@@]32C(=O)OCC)CC1 | -1.9 | 3.9 | 2.7 | -2.6 | -5.3
COC(=O)[C@]12C[C@H](CC(=O)NCc3ccc(C)o3)C(=O)N(Cc3ccco3)C1=C[C@H](C(C)(C)C)O[C@@H]2C | 4.7 | 0.5 | 4.8 | -0.1 | -0.1
COCCCNc1nc2c(c(=O)n(Cc3ccc(F)cc3)c(=O)n2C)n1C | 0.2 | -2.7 | 6.0 | 2.8 | 3.5
CCC(C)CNC(=O)CN1C(=O)C2CCCCN2C(=O)c2ccccc21 (stereo not drawn) | -3.1 | -0.8 | -3.9 | 0.4 | 0.6
Cc1nc2ccccn2c1C(=O)N/N=C/c1ccc2c(c1)OCO2 | -7.0 | -0.4 | -3.2 | -4.7 | 1.4
COc1ccc(Cl)cc1NC(=O)NNC(=O)c1ccccn1 | -1.8 | -3.0 | 7.9 | 1.8 | 2.4
Cc1csc(N=Cc2ccc([N+](=O)[O-])o2)n1 | 9.7 | -15.7 | -8.5 | 21.7* | 20.6*
N#Cc1c(-c2ccco2)ccn(Cc2cccc(F)c2)c1=O | 7.7 | -89.1 | -57.0 | 22.8* | 4.9
CCC(NC(=O)Nc1ccc(O)cc1)(C(F)(F)F)C(F)(F)F | -10.9 | -2.1 | -0.6 | 8.7 | 15.1*
CC(C)NC(=O)c1ccc(CSCc2ccccc2Cl)o1 | 0.5 | -3.2 | 0.3 | 24.9* | -3.1
Cc1cc(C)c(C)c(S(=O)(=O)N2CCN(C(=O)c3ccccc3OCc3c(C)noc3C)CC2)c1C | -6.8 | -2.3 | 6.8 | 28.3* | 4.9
CCOc1ccc(C(=O)NCC(C)NC(=O)c2ccc(OCC)cc2)cc1 (stereo not drawn) | 6.1 | 2.9 | 4.3 | 23.5* | 3.7
COc1ccc(CN(C(=O)c2cc(=O)c3ccccc3o2)C2CCS(=O)(=O)C2)cc1OC (stereo not drawn) | 8.9 | -4.4 | 4.4 | 21.5* | 2.2
Cc1ccc2c(c1)C1CS(=O)(=O)N(C3CCCC3)C(=O)N1C2 (stereo not drawn) | -4.9 | 1.8 | -0.1 | -0.8 | 1.3
Cc1ccc(Cl)cc1N1CCN(C(=O)CCCn2c(=O)c3cccn3c3cccnc32)CC1 | 2.3 | -6.2 | 10.5* | -2.6 | 0.5
C/C(=N\NC(=O)Cc1csc(N2CCOCC2)n1)c1ccccc1 | 5.8 | -0.6 | -1.1 | -4.8 | 1.8
COc1ccc(N2C(=O)C(Cl)=C(Nc3ccccc3O)C2=O)cc1 | -1.4 | 2.8 | -0.1 | -3.7 | -1.3
COC(=O)C1CN(Cc2ccccc2)CCS(=O)(=O)N1Cc1cn(Cc2cccc(Cl)c2)nn1 (stereo not drawn) | 6.6 | 0.8 | 1.8 | 5.5 | -1.9
Cc1ccc(S(=O)(=O)N(C)C)cc1NC(=O)COC(=O)/C=C/c1ccc(F)cc1 | -1.3 | -4.6 | 4.4 | 34.5* | 4.5
C[C@@]12C(=O)N(CC3CCCO3)CC(=O)N1[C@H]1c3cc(Cl)ccc3OC[C@@H]1[C@@H]2c1ccccc1 (stereo partly drawn) | -5.3 | 0.6 | 10.4* | 3.1 | -2.3
Cc1ccc(C2C(C#N)=C(N)Oc3cc4c(cc32)OCO4)cc1 (stereo not drawn) | -0.5 | -73.6 | -56.5 | 2.1 | 7.3
COc1cccc(C(=O)Oc2c(Br)cc(Br)cc2/C=N/NC(=O)c2cc(C)[nH]n2)c1 | 2.1 | -24.5 | -23.2 | 30.5* | -4.1
SMILES | MBD2 inh | PLCb3 inh | PLCg1 inh | UHRF1 binding | LEDGF integ inh
Cc1ccc(C)c(S(=O)(=O)Nc2ccc(O)c3ccccc23)c1 | -17.0 | -42.4 | -23.9 | -0.5 | 8.3
COc1cccc(/C=C2\SC(=S)N(CC(=O)N(C)C3CCS(=O)(=O)C3)C2=O)c1 (stereo not drawn) | 8.8 | -15.3 | -6.6 | 23.5* | 2.4
CC1CCCCC1NC(=S)Nc1ccc(SC(F)F)cc1 (stereo not drawn) | 0.9 | -0.2 | -0.9 | 37.9* | 0.2
CCOC(=O)C1CCCN(C2=C(NS(=O)(=O)c3ccc(Br)cc3)C(=O)c3ccccc3C2=O)C1 (stereo not drawn) | -0.8 | -28.4 | -15.1 | -2.0 | 22.4*
O=C(O)c1ccccc1C(=O)c1cccs1 | 7.8 | 0.7 | 0.9 | 23.7* | 0.7
Cc1ccc(S(=O)(=O)Nc2ccc3c4c(cccc24)CC3)c(C)c1 | 2.0 | -0.1 | 3.2 | 1.8 | 1.4
Cc1cccn2c(=O)c3cc(C#N)c(=NC(=O)c4ccco4)n(Cc4ccco4)c3nc12 | -6.1 | -374.0 | -279.8 | -2.8 | 3.4
C[C@@H]1COc2cc(Br)ccc2S(=O)(=O)N1Cc1cn(CCC2OCCO2)nn1 | 2.7 | 0.4 | 2.3 | -2.6 | 6.8
O=C(CCc1nc(-c2ccccc2F)no1)NCCc1ccc(F)cc1 | -0.4 | 0.2 | -0.5 | -0.6 | -0.8
O=C(Nc1c(-c2ccccc2)[nH][nH]c1=O)c1ccco1 | 1.1 | -3.5 | -0.6 | 62.8* | 4.5
CCCC(=O)N1CCC[C@]2(CC[C@@H](CCC(C)=O)O2)C1 | 0.3 | -0.3 | -0.3 | 0.6 | -2.6
COC(=O)c1c(C)[nH]c(C(=O)COC(=O)Cn2cc(C(F)(F)F)ccc2=O)c1C | -1.1 | 1.0 | 2.2 | 82.2* | -5.0
COC(=O)CSc1nc(SC)nc2c1sc1nc(-c3ccco3)c3c(c12)CC(C)(C)OC3 | 2.3 | -7.9 | 2.2 | 23.9* | 2.8
CCc1nnc(NC(=O)CSc2sc3c(O)cc(=O)[nH]c3c2C#N)s1 | 13.2* | -41.8 | -22.0 | 35.3* | 12.5
CC(C)(C)c1ccc(S(=O)(=O)N2CCC(c3cn4ccccc4n3)CC2)cc1 | -1.8 | -82.5 | -56.5 | -1.5 | 0.6
OCCCCNCc1cc(Br)ccc1OCc1ccccc1 | 10.5 | -2.3 | 4.3 | 29.3* | 0.5
COC(=O)[C@]12C[C@H](CC(=O)N3CCN(C(=O)C4CC4)CC3)C(=O)N(Cc3ccco3)C1=C[C@H](C1CCCC1)O[C@@H]2C | -6.6 | 1.2 | 0.1 | -0.6 | -0.4
CC(=O)N1CCCN(S(=O)(=O)c2ccc3c(c2)c(=O)n(C)c(=O)n3C)CC1 | 0.2 | -5.6 | 2.3 | -1.0 | 0.7
CCOC(=O)CC[C@H]1CC[C@]2(CCCN(S(=O)(=O)C3CCCCC3)C2)O1 | -2.9 | -0.1 | 2.7 | 42.3* | 4.2
CCc1nnc(NC(=O)CSc2nc3[nH]c(=O)cc(O)c3s2)s1 | -4.0 | -7.8 | -4.4 | -1.7 | 0.7
CC(C)C[C@@H]1COc2cc(Br)ccc2S(=O)(=O)N1Cc1cn(Cc2ccc(Br)cc2)nn1 | -3.6 | 2.4 | 1.8 | 2.3 | 5.0
O=C(Cc1ccccc1)Nc1nc(=O)c2ccccc2s1 | -5.4 | 12.3* | 2.4 | 0.8 | -0.4

Assay outcomes: PubChem, The Scripps Research Institute Molecular Screening Center
